Measured values: article PMC4336329 (PLoS ONE, 2015)
Screen size: about 310,000 compounds; about 14,000 (4.5%) showed an effect of 50% or more. Effects have a minus sign here. The sample as a whole holds a higher share of strong results than the screen did.

Molecular target: human ether-à-go-go-related gene (hERG) potassium channel (human, UniProt Q12809)
Assay: primary screen, population patch clamp on CHO cells stably expressing hERG; higher = less effect of the substance
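Further: peak tail current of the secondary pulse compared with the same well before compound.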

human ether-à-go-go-related gene (hERG) potassium channel, sequence (Q12809 whole entry, looked up): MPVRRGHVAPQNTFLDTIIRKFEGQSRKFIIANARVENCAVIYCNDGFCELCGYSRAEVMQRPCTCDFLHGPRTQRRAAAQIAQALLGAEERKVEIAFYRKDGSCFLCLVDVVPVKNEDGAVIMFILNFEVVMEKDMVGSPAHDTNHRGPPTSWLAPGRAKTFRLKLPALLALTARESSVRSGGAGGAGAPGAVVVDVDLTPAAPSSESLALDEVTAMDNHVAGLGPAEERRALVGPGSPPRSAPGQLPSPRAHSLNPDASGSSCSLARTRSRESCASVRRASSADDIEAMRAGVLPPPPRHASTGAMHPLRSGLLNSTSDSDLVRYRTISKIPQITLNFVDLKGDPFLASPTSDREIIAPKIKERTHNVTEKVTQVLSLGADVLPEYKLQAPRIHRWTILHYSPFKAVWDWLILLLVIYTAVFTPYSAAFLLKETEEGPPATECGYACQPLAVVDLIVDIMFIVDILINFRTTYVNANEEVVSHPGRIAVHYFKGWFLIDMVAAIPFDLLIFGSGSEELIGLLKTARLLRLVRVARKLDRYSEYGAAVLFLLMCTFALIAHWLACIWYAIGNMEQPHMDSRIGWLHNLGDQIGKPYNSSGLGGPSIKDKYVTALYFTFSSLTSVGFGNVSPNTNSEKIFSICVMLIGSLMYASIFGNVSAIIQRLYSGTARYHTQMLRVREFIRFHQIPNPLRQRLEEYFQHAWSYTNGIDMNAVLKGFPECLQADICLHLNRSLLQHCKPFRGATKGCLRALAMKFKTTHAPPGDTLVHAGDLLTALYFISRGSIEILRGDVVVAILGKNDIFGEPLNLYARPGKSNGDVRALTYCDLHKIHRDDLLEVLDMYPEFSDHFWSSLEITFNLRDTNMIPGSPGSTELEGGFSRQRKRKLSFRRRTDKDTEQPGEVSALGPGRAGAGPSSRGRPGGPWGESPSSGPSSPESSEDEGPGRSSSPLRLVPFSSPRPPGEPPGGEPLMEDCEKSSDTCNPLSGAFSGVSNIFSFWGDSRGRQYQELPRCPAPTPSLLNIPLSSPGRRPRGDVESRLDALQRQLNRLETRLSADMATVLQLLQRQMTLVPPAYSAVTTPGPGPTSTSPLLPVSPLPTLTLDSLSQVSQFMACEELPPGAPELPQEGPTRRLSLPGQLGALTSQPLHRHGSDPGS

| SMILES | hERG current change (%, negative = inhibition) at 10uM |
| --- | --- |
| COc1cccc(CN(C(=O)COc2ccccc2[N+](=O)[O-])C2CCS(=O)(=O)C2)c1 (stereo not shown) | -42% |
| CCS(=O)(=O)c1ncc(Cl)c(C(=O)Nc2ccc(S(=O)(=O)N3CCC(C)CC3)cc2)n1 | 14.9% |
| CCOC(=O)Cn1nc(C)cc1NC(=O)c1cccnc1 | 10% |
| Cc1ccc(-c2csc(NC(=O)c3c(C)noc3C)n2)cc1 | -31.7% |
| COc1cccc(-c2nc(N3CCN(c4ccccc4)CC3)c3ccccc3n2)c1O | 0.912% |
| CC1=C/C(=C(/c2ccc(O)c(C)c2)c2ccccc2S(=O)(=O)[O-])C=CC1=O.[Na+] | 3.9% |
| Cc1[nH]n(-c2ccccc2)c(=O)c1-c1ccc(Cl)cc1 | 9.3% |
| OCCNc1nc(OCC(F)(F)F)nc(N2CCN(C34CC5CC(CC(C5)C3)C4)CC2)n1 | -37.9% |
| CCC(C)(C)C1CCC(NC(=O)N2CCN(c3ccccc3O)CC2)CC1 (stereo not shown) | -6.84% |
| O=C(OCCN1C(=O)c2ccccc2C1=O)c1cc2ccccc2o1 | 1.62% |
| COc1ccc(C[C@H]2CN3C(=NC[C@H]3C)N2CCNC(=O)CCC2CCCCC2)cc1 | -69% |
| COc1cc(NC2c3ncccc3C(=O)N2Cc2ccco2)cc(OC)c1 (stereo not shown) | -0.0378% |
| COc1cc(NC(=O)c2cnc(N)s2)cc(C(=O)Nc2cccc(C(F)(F)F)c2)c1 | -26% |
| CC(C)(C)c1csc(NC(=O)c2cccnc2)n1 | 13.6% |
| O=S(=O)(NCc1ccccc1)[C@@H]1CC2C=CC1C2 (stereo partly shown) | 1.81% |
| O=C(NCCn1cc(SCc2ccc(F)cc2)c2ccccc21)c1c(F)cccc1F | 9.31% |
| CC1CC(C)(C)N2C(=O)C3(Nc4ccccc4S3)c3cccc1c32 (stereo not shown) | 22.1% |
| Cn1ccnc1/C(=N\NC(=O)c1ccccc1)c1cccc([N+](=O)[O-])c1 | -68.6% |
| Cl.c1ccc2c(c1)oc1c(Nc3ccc(CN4CCOCC4)cc3)ncnc12 | -62% |
| CCOC(=O)C1CCCN(CC(O)COC(c2ccccc2)c2ccccc2)C1 (stereo not shown) | -79.7% |
| O=C(O)CC12C[C@H]3C[C@@H](C1)CC(n1ncc(N4CCN(c5ccccc5)CC4)c(Cl)c1=O)(C3)C2 | 6.36% |
| Br.C1=C(c2cccc3ccccc23)N2CCN=C2S1 | -34.5% |

| SMILES | hERG current change (%, negative = inhibition) at 10uM |
| --- | --- |
| O=C(CNc1n[nH]c(=O)[nH]c1=O)N/N=C/c1ccccc1 | 2.89% |
| C#Cc1ccc([C@@H]2C=C(C(=O)NCc3ccccc3)O[C@H](OCc3ccc(CO)cc3)C2)cc1 | 6.15% |
| Cc1cc(=O)oc2cc(OCC(=O)N3CCN(C(=O)c4ccco4)CC3)ccc12.Cl | -32.6% |
| CCOc1ccc(Cn2nnc(C(=O)NCc3ccc(OC)cc3)c2N)cc1 | 6.41% |
| Cc1ccc(C)c(N2CCN(CCCNC(=O)CCC(=O)N3CCOc4ccc(Cl)cc43)CC2)c1 | -55.9% |
| CC(NCc1ccccc1)C1COc2ccccc2O1 (stereo not shown) | 2.12% |
| CN(C)S(=O)(=O)c1cccc(C(=O)Nc2ccc3c(c2)CCC3)c1 | -21.9% |
| O=C(O)CSCC(=O)N1CCCN(c2nc3ccc(Cl)cc3s2)CC1 | 5.89% |
| CCCS(=O)(=O)N1CCCC(C(=O)NCCCN2CCN(c3ccc(F)cc3)CC2)C1 (stereo not shown) | -59.5% |
| O=C(Nn1c(-c2ccc(Br)cc2)nc2ccccc2c1=O)c1ccc([N+](=O)[O-])cc1 | -66.6% |
| CN1CCOCCOc2ccccc2OCCOCC1 | 7.5% |
| CC(=O)NCCC(=O)N(Cc1ccccc1)c1nc2c(C)cccc2s1 | -57.4% |
| COc1ccc2cc(C(=O)C3CCCN(C(=O)/C=C/c4ccccn4)C3)ccc2c1 (stereo not shown) | -18.3% |
| CC(c1nnnn1C(C)(C)C)N(Cc1cccnc1)Cc1ccccc1Cl (stereo not shown) | -52.3% |
| COC(=O)c1c(C(=O)OC)c(-c2ccc(Br)cc2)n2c1CS(=O)C2 (stereo not shown) | -1.16% |
| COc1ccc(OC)c(S(=O)(=O)NC(C)c2ccc(-n3ccnc3)cc2)c1 (stereo not shown) | -25.1% |
| Cc1cc(Nc2ccc(C(=O)N3CCCCC3)cc2)c2cccc(C)c2n1 | -23.5% |
| O=C(c1ccncc1)N1CCN(S(=O)(=O)c2ccccc2Br)CC1 | 4.86% |
| CCCCn1c(O)c(N=NC(=O)c2ccccc2NS(=O)(=O)c2cccs2)c2ccccc21 | -2.54% |
| CCN(CC)CCNC(C(=O)Nc1ccc([N+](=O)[O-])cc1Br)c1ccccc1 (stereo not shown) | -77% |
| CN(C)c1nc(N(C)C)nc(N(C#N)CCOc2ccccc2)n1 | -4.58% |
